This passage reports growth results from PubChem BioAssay (NCI).

Molecules are shown by their SMILES. Compounds without any hit were thinned out: in the full panel of roughly 83,000, 20% have a hit.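 Negative percent growth values reflect cell death: -40 means 40% of the cells present at the start died, and -100 means all died.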 Unmarked numbers belong to inactive results. The source made the active and inactive calls. How the source made its calls: active means growth percent below 10; inactive means the rest.

For the test, the system named is K-562 leukemia. The test can be described thus: NCI-60 one-dose screen, 48 h (100 = growth as untreated, 0 = no growth, -100 = all killed). The following applies: 10 µM unless noted.
Consider `NC(=O)n1c(=O)n(-c2cccc(C(F)(F)F)c2)c(=O)c2cc(-c3ccc(F)cc3F)ccc21`, for which the growth is 5.61% (active).
In the case of `O=C1CSC(c2cn(-c3ccccc3)nc2-c2ccc(Cl)cc2)N1c1ccccc1` (stereo unspecified) it was 109%; in that of `COc1ccc(/C=N/NC(=O)CSc2nc(-c3cnccn3)cc(-c3cccs3)c2C#N)cc1`, 79.5%.
In the case of `C#Cc1cc(OC)c(C(=O)Nc2ccc(F)cc2C(=O)Nc2cccc(S(=O)(=O)C(F)(F)F)c2)cn1` it was 5.65% (active); in that of `CN1c2ccccc2Sc2cc(/C=N/Nc3ccnc4cc(Cl)ccc34)ccc21`, -7.83% (active); in that of `O=C(/C=C/c1cccc(F)c1)c1cccc(OCCCOc2cccc(C(=O)/C=C/c3cccc(F)c3)c2)c1`, 21.7%.
Then `CN1CCN(Cc2ccc(NC(=O)c3cncc(C#Cc4cnc(N)nc4)c3)cc2C(F)(F)F)CC1`, with 5.93% (active); and `O=C(CSc1nc2ccccc2c(=O)n1-c1ccc(Cl)c(Cl)c1)Nc1ccc(S(=O)(=O)Nc2ccc(Cl)nn2)cc1`, with 96.5%.
Turning to `Cc1[nH]c(C(=O)Nc2ccc(C(N)=O)cc2N2CCOC(C)C2)c(Cl)c1Cl` (stereo unspecified), the growth was 92.2%.
As to `N#Cc1nc(-c2ccccc2)oc1N1CCC(C2(C(F)(F)F)N=N2)CC1`, the growth was 90%.
In the case of `C/C(=C(\c1ccc(O)cc1)c1ccc(OCCN2CCCCCC2)cc1)c1ccc(Cl)cc1` it was 5.91% (active); in that of `COc1ccc(C(=O)c2c(N)c(C#N)cn2-c2ccc(Cl)cc2Cl)cc1`, 93.6%.
Regarding `C#C[C@]1(O)CC[C@H]2[C@@H]3CC=C4c5sc(Nc6cccc(F)c6)nc5CC[C@]4(C)[C@H]3CC[C@@]21C`, the growth is 0.936% (active).
In the case of `C[C@@H]1OCC2(CCN(c3cnc(C(=O)Nc4cc(F)cc5cccnc45)cn3)CC2)[C@@H]1N` it was 8.84% (active).
As for `Cn1c(SCC(=O)c2ccc(F)cc2)nc2ccccc2c1=O`, the growth was 76.4%.
In the case of `O=C(CCCCCC/C=C\c1csc(Br)n1)NO` it was 50.5%; in that of `COc1ccc(-c2cc(-c3ccc(N4CCOCC4)cc3)n3c(n2)nc2ccccc23)cc1OC`, 68.9%; in that of `CN(C)c1cccc2c(S(=O)(=O)Nc3cccc(-c4csc(NC(=O)CCCCCN5CCN(CCO)CC5)n4)c3)cccc12`, 7.77% (active).
In the case of `O=c1nc(Nc2ccc([N+](=O)[O-])cc2O)sc2ccccc12` it was 12.9%.
In the case of `CCc1cc(OC(=O)N2CCC(N3CCCCC3)CC2)ccc1Nc1cc(-c2ccc(-n3cccn3)cc2)[nH]n1` it was -17.2% (active); in that of `COc1ccc(-c2c(C(N)=O)c(N)n(Cc3nc4ccccc4[nH]3)c(=O)c2C#N)c(OC)c1`, 101%.
As for `CCOC(=O)Nc1ccc2c(ccn2C(=O)c2cccc(F)c2)c1`, the growth was 14.2%.
With `CN(C)CCCOc1ccc(C(=C(c2ccccc2)C2CCCC2)c2ccc(OCCCN(C)C)cc2)cc1`, the growth is -4.67% (active).
Then `CN1CCC[C@]2(C)[C@H]3CC[C@@H]4[C@@H]5[C@H]6OC[C@@]5(CCC6(C)C)CC[C@@]4(C)[C@]3(C)CC[C@H]2C1(C)C`, with 4.84% (active); and `CNC(=O)c1cc(-c2ccc(NC(=S)Nc3cccc(C(F)(F)F)c3)cc2)nc2cccnc12`, with 90.8%.
In the case of `CC1(C)C=Cc2cc(/C(N)=N/C(N)=N/c3nc4ccccc4s3)ccc2O1` it was 57.6%; in that of `C#Cc1cc(C(=O)Nc2ccc(CNCCN3CCOCC3)c(C(F)(F)F)c2)ccc1C`, 67.1%.
Then `CC(C)(O)c1cncc(-c2ccc3ncc(C#N)c(N4CCc5cc(F)c(Cl)cc54)c3c2)c1`, with 29.6%; and `CN1CCN(Cc2ccc(/C=N/Nc3ccnc4cc(Cl)ccc34)cc2)CC1`, with 4.76% (active); and `Cc1ccc(C(=O)CSc2nnc(-c3ccc(-c4ccc(Cl)cc4)nc3C)o2)cc1`, with 101%.
Consider `Cc1ccccc1N1CCN(C2=C(Cl)C(=O)c3ncccc3C2=O)CC1`, for which the growth is 7.01% (active).
In the case of `O=C1Nc2ccccc2/C1=C/c1ccc(OCC(=O)c2ccccc2)cc1` it was 88.9%.
As for `CC1=C(C)C(=O)C(Nc2ccc3c(c2)OCCO3)=C(Br)C1=O`, the growth is 4.46% (active).
Then `CCN(CC)c1ccc(/C=N/NC(=O)c2ccc(S(N)(=O)=O)cc2)c(O)c1`, with 12.4%; and `Cc1ccc(S(=O)(=O)NCCCNc2nc(Nc3ccc(N4CCN(C)CC4)cc3)nc3ccsc23)cc1`, with 13.3%; and `CN1CCN(Cc2ccc(NC(=O)c3cncc(C#Cc4cnc5ccc(NCCO)nn45)c3)cc2C(F)(F)F)CC1`, with 5.38% (active).
